# Measurements published in ChEMBL document CHEMBL3988442, “University of Dundee, Small-Polar-MMV Screening Library” (2021).
# Among all 48,000 compounds or so, about 13,000 (27%) showed an effect of 50% or more. The list shows a part of the results.
# Tested on: Wolbachia pipientis
# Assay: Anti-Wolbachia Cell-Based Screen
# Assay type: functional
# Parameters: scale not given: in the data most compounds retested in dose-response had high values
# Conditions: 5 µM
row,SMILES,Percent Effect [%]
1,O=C(O)C(F)(F)F.O=C1COC2(CCN(Cc3ccoc3)CC2)CN1c1ccccc1,110.1
2,CN(C)C(=O)CN1C[C@@H]2CC[C@H](C1)N(Cc1c(F)cccc1Cl)C2,-24.65
3,Cc1cc(NCCc2nnc(N)s2)nc(-c2cccnc2)n1,111.6
4,O=S(=O)(NCC(O)c1ccc(C(F)(F)F)cc1)C1CC1 (stereo not drawn),-5.07
5,CCc1cc(NC2CCN(CC(N)=O)CC2)nc(N2CCCCC2)n1,3.351
6,Cc1noc(C)c1CCCNC(=O)Nc1ccc2c(c1)CC(=O)N2,-4.957
7,Cc1ccc(NC2CCN(C(=O)CCCc3ccccn3)CC2)nn1,17.2
8,CNS(=O)(=O)c1ccc(CNC(=O)c2c(C)oc(C)c2C)cc1,84.51
9,O=C(CC1CCCN1S(=O)(=O)N1CCCCC1)c1cccs1 (stereo not drawn),-4.447
10,COCc1nc2ncc3c(=O)n(-c4ccc(OC)cc4)ccc3n2n1,103.2
11,CCS(=O)(=O)N1CCC2(CC1)CC[C@@]1(C(=O)N(C)C)CN(C)C[C@@H]21.O=C(O)C(F)(F)F,4.402
12,COC1CN(C(=O)Cc2cccs2)CCC(=O)N(C)c2ccccc21 (stereo not drawn),113.3
13,O=C(CCN1CCOC(C(F)(F)F)C1)NCc1cccc(Cl)c1 (stereo not drawn),-5.951
14,CS(=O)(=O)NCc1cc(-c2cc(F)cc(F)c2)nc(N2CC[C@H](O)C2)n1,97.73
15,CC(C)CCN(C(=O)c1cc2c([nH]c1=O)CCCC2=O)C1CC1,-4.935
16,Cc1nc(CN2CCOCC3(CCN(c4cccnc4)CC3)C2)cs1.O=C(O)C(F)(F)F.O=C(O)C(F)(F)F,4.008
17,CC(C)(C)C(=O)N1C[C@@H](F)[C@@H](OCc2nc3ccccc3o2)C1,-2.26
18,CC(NC(=O)Cn1cccnc1=O)c1ccc(OC(F)(F)F)cc1 (stereo not drawn),5.256
19,CNC(=O)NCC1CCC2(CCN(C(=O)c3cccnc3)CC2)CO1.O=C(O)C(F)(F)F (stereo not drawn),102.7
20,O=C(CN(Cc1cccs1)C1CCS(=O)(=O)C1)NCCc1cccs1 (stereo not drawn),4.084
21,Cc1nn(C)c(N2CCOCC2)c1CNC1CCc2ccccc2C1 (stereo not drawn),-5.455
22,COc1ccc(-n2cnnc2SCC(C)(C)O)cn1,-5.422
23,Cc1cnn(CC2CCCN2CC(=O)Nc2cc(C)on2)c1 (stereo not drawn),104.6
24,CCN1CCN(C[C@@H]2CN(Cc3cnc(C(C)C)nc3)C[C@@H]2CO)CC1,-21.09
25,COC(=O)C(O)C1CCN(CCc2ccccn2)CC1 (stereo not drawn),-11.11
26,CCOC(=O)CCC(=O)N1CCC(Oc2ncccc2Cl)CC1,1.106

row,SMILES,Percent Effect [%]
1,COc1ccccc1Oc1ncccc1CNC(=O)[C@@H](N)[C@@H](C)O,-22.34
2,CCSc1ccc(NC(=O)NC(C)c2c(C)nn(C)c2C)cn1 (stereo not drawn),-34.73
3,O=C(Nc1ccccc1-c1cccs1)N1CCOCC1,-11.7
4,CN1CCN([C@@H]2CCN(C(N)=O)[C@H]2Cc2ccccc2)CC1,-47.59
5,O=C(CCc1ccco1)NCC1CCCN1c1cccnn1 (stereo not drawn),2.662
6,O=C(NC1CCc2c(ccc(=O)n2CC2CC2)C1)c1ccsc1 (stereo not drawn),1.111
7,Cc1nc2c(c(=O)n1C)CN(C(=O)C1CCCN(C3CCCC3)C1)C2 (stereo not drawn),-4.359
8,CN1CCN(C2CCN(CCOc3ccccc3F)CC2)C1=O,107.7
9,CN(CC(O)CO)c1nc(-c2cccnc2)nc2c1CCNC2 (stereo not drawn),5.807
10,CCOc1ccc(Br)cc1-c1cc(N)[nH]n1.Cl,161.1
11,CC(C)(C)c1ncc2c(n1)CN(C(=O)C(C)(C)n1cccc1)C2,2.811
12,CN(Cc1c(F)cccc1Cl)C(=O)Nc1cnn(CC(N)=O)c1,-4.374
13,CC1(C)CCC(C(=O)O)c2ccccc21 (stereo not drawn),1.78
14,CCC(C)(C)NC(=O)C1CC(=O)N(CC2CC2)C1 (stereo not drawn),3.552
15,CN(CC(=O)N1CCCC1c1noc(C2CC2)n1)Cc1ccccc1 (stereo not drawn),125
16,NC(=O)C(NC(=O)COCCc1ccccc1)c1ccccc1F (stereo not drawn),-15.69
17,CCC1=N[C@@]2(CC[C@@H]3CN(S(=O)(=O)N(C)C)C[C@@H]32)C(=O)N1CC(C)C,-19.59
18,CN(C)c1ccc(C(=O)Nc2cnn(Cc3ccccn3)c2)cc1,-12.03
19,COc1ccc(C2(C(=O)NCc3c(C)ncc4c3CCNC4)CC2)cc1,-10.04
20,CCOc1cc(CN2CCCC2)ccc1Oc1cccc(C#N)n1,-4.025
21,COCCN1C[C@@H](C(=O)O)[C@H](c2ccccc2C)C1,-9.465
22,Cc1nc(C)n(CC2CCCN(CCCS(=O)(=O)N(C)C)C2)n1 (stereo not drawn),-11.1
23,OCCN(Cc1cccnc1)c1ncc(Br)cn1,-8.725
24,CSc1nnc(CC2CCN(C(=O)COc3cccnc3)CC2)n1C,8.261
25,CS(=O)(=O)N1C[C@H]2CCCN(Cc3cccs3)[C@H]2C1.O=C(O)C(F)(F)F,3.048
26,COC(=O)C(C)Sc1nnnn1C1CCOCC1 (stereo not drawn),-41.77

row,SMILES,Percent Effect [%]
1,CC/C=C(/C)C(=O)NCc1ccc(OC)nc1,-1.205
2,Cc1cc2n(n1)CC(CNCc1ccc(OCC3CC3)nc1)CN2 (stereo not drawn),93.19
3,Cc1csc(CN2C[C@@H]3CN(S(C)(=O)=O)CCO[C@@H]3C2)n1,-30.25
4,COc1ccc(C(C)(C)C(=O)NCc2n[nH]c(=O)[nH]2)cc1,-12.5
5,NC(=O)CN1CCC(NC2CCCCc3ccccc32)CC1 (stereo not drawn),-5.758
6,CS(=O)(=O)NC1CCCN(Cc2ccc(OCc3ccccn3)cc2)C1 (stereo not drawn),2.735
7,CCNC(=O)NC(C)(C)C(=O)NCc1cccc(N2CC=CC2)c1,1.796
8,Cc1ccccc1OCCC(=O)OC(C)C(=O)Nc1sccc1C(N)=O (stereo not drawn),15.81
9,N[C@@H]1CC[C@@H]1NC(=O)c1ccccc1OC(F)(F)C(F)F,-9.663
10,Cn1cc(C[C@H]2[C@@H](OCC3CC3)CCN2C(=O)c2ccc[nH]2)cn1,-34.09
11,COCC(=O)Nc1ccc([C@@H](O)[C@H]2COCC(=O)N2C)cc1,-3.081
12,O=C(O)C(F)(F)F.O=C(O)C(F)(F)F.O=C(c1ccsc1)N1CCOC2(CCN(Cc3cccnc3)CC2)C1,-15.45
13,O=C(CN1CSCC1=O)NCC1CCN(c2ccccc2)C1 (stereo not drawn),-5.821
14,O=S(=O)(c1cccc(F)c1)N1CCCCC1c1ccn[nH]1 (stereo not drawn),127.9
15,COc1cc(C(=O)N(C)C)ccc1NC(=O)c1ccsc1,-14.53
16,Cc1noc(C)c1CN1CCCC1C(=O)OCc1ccccc1 (stereo not drawn),4.096
17,O=C1NCCCCC1NS(=O)(=O)N1CCCCCC1 (stereo not drawn),41.49
18,CC(C)NC(=O)CC(C)NCc1cc(Cl)ccc1F (stereo not drawn),1.096
19,Cn1ccnc1-c1cn(CCCc2csc(N)n2)nn1,106.8
20,c1ccc2oc(N3CCCCC3Cn3cncn3)nc2c1 (stereo not drawn),-11.74
21,Cc1nc(C)c2c(n1)CCN(C(=O)C1(C#N)CC1)CC2,-4.604
22,Fc1cccc(N2C[C@H]3CCN(c4cccnc4)C[C@H]3C2)c1.O=C(O)C(F)(F)F,6.711
23,CC(C)Cc1cc(CC2(NCc3ccco3)COC2)no1,-14.13
24,O=C(NCc1cccnc1N1CCCCC1)c1ccc2[nH]nnc2c1,79.06
25,N#Cc1cccc(S(=O)(=O)N(CC2CCC2)c2cn[nH]c2)c1,-4.525
26,CC(NCc1cc2cc(F)ccc2o1)c1nnc2n1CCCC2 (stereo not drawn),-7.412

row,SMILES,Percent Effect [%]
1,CCc1nc(CN2CCCN(Cc3cnn(C)c3)CC2)no1,-7.215
2,Cc1ccc(-c2cc(C(=O)N(C)Cc3noc4c3CCCC4)[nH]n2)s1,126
3,Cc1nn(C)c2nc(N(CCOc3ccccc3)CC3CCCO3)sc12 (stereo not drawn),-19.55
4,CCC[C@H]1CN(c2nc(CO)cs2)C[C@@H]1NC(=O)C1(COC)CC1,96.14
5,CC(C)N1CCCC2(CCN(c3nccc(C(F)(F)F)n3)C2)C1=O (stereo not drawn),-9.493
6,Cc1csc(NC(=O)C2CCN(Cc3cccc4c3OCCO4)CC2)n1,93.8
7,CCc1cnc(CN(C)C(=O)NC2CCN(c3ccccc3)C2)s1 (stereo not drawn),0.02013
8,O=C(Cc1ccsc1)NCCc1ccoc1,-2.885
9,N#Cc1cnc(NC2CCN(C(=O)C3CCCCC3)CC2)c(Cl)c1,1.1
10,CC(C)(NC(=O)Nc1cnn(CC2CCCO2)c1)c1nccs1 (stereo not drawn),-5.14
11,Cn1ccnc1CN1CCC2(CC1)COCCN(S(C)(=O)=O)C2.O=C(O)C(F)(F)F,104.9
12,Cc1cncc(C2CCN(Cc3cccn3C)CC2)n1,121.9
13,CCOc1ccccc1-c1noc(CN2CC(n3cccn3)C2)n1,-3.661
14,Cc1cccc(C(=O)N2CCCN(Cc3cnn(C)c3)CC2)n1,-11.33
15,CC(=O)NCCCSC1CCN(c2ccccc2Cl)C1=O (stereo not drawn),1.299
16,Cc1csc(C2CCCCN2C(=O)CCn2cncn2)n1 (stereo not drawn),8.818
17,O=C(c1ccc[nH]1)N1CCN(CC2CCOc3ccccc3C2)CC1 (stereo not drawn),-0.508
18,CC(C)c1nc2c(n1C)CCN(CCCc1nc3ccccc3o1)C2,-2.699
19,Cc1ccc(CN2CCc3c(CN4CCCC4)n[nH]c3C2)s1.O=C(O)C(F)(F)F.O=C(O)C(F)(F)F,-6.492
20,Cc1n[nH]c(C)c1S(=O)(=O)N(C)Cc1nn(C)c(Cl)c1Cl,0.7109
21,O=C(c1ncc[nH]1)N1CCC(n2cc(-c3ccccn3)nn2)CC1,-4.702
22,Cn1ccc(C(=O)N2CCC(Cc3cnc4[nH]ccc4c3)C2)n1 (stereo not drawn),135.4
23,Cc1ncc(C)c(N2CCC(Cc3ccc(Cl)cc3)(C(=O)O)CC2)n1,-13.5
24,CCOCn1cc(NC(=O)C2CCN(S(C)(=O)=O)CC2)cn1,105.1
25,CCc1ccc(C(=O)N2CC[C@H](Oc3cccnc3C)[C@@H](O)CC2)cc1,61.09
